Activity calls are given as the source filed them. No rule for the calls is given here.
molecular target: Serine/threonine-protein kinase pim-1 (Homo sapiens) (UniProt P11309); experiment: compound-induced PIM1 thermal stabilization – biophysical, human, melting temperature shift (AID 393); details: Thermal shift assay, stronger effect = higher value; at 10 µM, protein 2 µM, buffer 10 mM PIPES, pH 6.5, NaCl 150 mM unless noted
Sequence (P11309 whole entry, looked up): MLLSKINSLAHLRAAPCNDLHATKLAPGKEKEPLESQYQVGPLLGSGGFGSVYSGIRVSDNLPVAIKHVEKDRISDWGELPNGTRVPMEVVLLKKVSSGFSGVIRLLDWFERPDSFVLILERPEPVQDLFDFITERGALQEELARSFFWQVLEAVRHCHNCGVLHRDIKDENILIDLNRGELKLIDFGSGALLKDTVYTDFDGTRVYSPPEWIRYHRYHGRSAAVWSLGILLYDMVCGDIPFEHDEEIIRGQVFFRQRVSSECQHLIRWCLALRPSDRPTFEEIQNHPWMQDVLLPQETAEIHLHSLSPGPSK

Tm shift, active:
CC(=O)Nc1cccc(-c2cnc3ccc(NC4CCOCC4)nn23)c1 3.48 Celsius
CCC(CO)Nc1ccc2ncc(-c3ccc(F)c(Cl)c3)n2n1 (stereo unspecified) 9.05 Celsius
Oc1cc(O)cc(/C=C/c2ccc(O)c(O)c2)c1 3.2 Celsius [at 10 µM, protein 2 µM, buffer 10 mM Na Citrate, pH 6.5, NaCl 150 mM]
Nc1cc2ncnc(Nc3cccc(Br)c3)c2cc1N 3.4 Celsius [at 10 µM, protein 2 µM, buffer 10 mM Na Citrate, pH 6.5, NaCl 150 mM]
CCC(CO)Nc1ccc2ncc(-c3cccc(OC(F)(F)F)c3)n2n1 (stereo unspecified) 9.04 Celsius
Clc1cccc(-c2cnc3ccc(NC4CCOCC4)nn23)c1 7.02 Celsius [at 10 µM, protein 3 µM, buffer 10 mM HEPES]
CC(C)[C@@H](CO)Nc1ccc2ncc(-c3ccc(C#N)cc3)n2n1 4.53 Celsius
NCCNC(O)(O)c1cccc2c(Cl)cccc12 3.5 Celsius [at 10 µM, protein 2 µM, buffer 10 mM Na Citrate, pH 6.5, NaCl 150 mM]
Clc1cccc(-c2cnc3ccc(NCCc4ccccn4)nn23)c1 7.06 Celsius [at 5 µM, protein 1 µM, buffer 10 mM HEPES]
O=c1cc(-c2ccc(O)cc2)oc2cc(O)cc(O)c12 3.4 Celsius [at 10 µM, protein 2 µM, buffer 10 mM Na Citrate, pH 6.5, NaCl 150 mM]
CC(C)[C@@H](CO)Nc1ccc2ncc(-c3cccc(OC(F)(F)F)c3)n2n1 8.65 Celsius
CC(O)(O)C1(O)C[C@@H]2O[C@@]1(C)n1c3ccccc3c3c4c(c5c6ccccc6n2c5c31)C(=O)NC4 (stereo partly specified) 4.3 Celsius [at 10 µM, protein 2 µM, buffer 10 mM Na Citrate, pH 6.5, NaCl 150 mM]
Fc1ccc(CNc2ccc3ncc(-c4ccco4)n3n2)cc1 6.35 Celsius [at 5 µM, protein 1 µM, buffer 10 mM HEPES]
CCC(CO)Nc1ccc2ncc(-c3cccc(CO)c3)n2n1 (stereo unspecified) 3.17 Celsius
c1ccc(-c2cnc3ccc(NCc4ccco4)nn23)cc1 3.07 Celsius [at 5 µM, protein 1 µM, buffer 10 mM HEPES]
O=C1NC(=O)C(c2cn(CCCn3ccnc3)c3ccccc23)=C1Nc1ccccc1 3.1 Celsius [at 10 µM, protein 2 µM, buffer 10 mM Na Citrate, pH 6.5, NaCl 150 mM]
CCn1c(O)c(C2=NC(=S)NC2=O)c2ccccc21 3.12 Celsius
O=C1c2ccccc2-c2n[nH]c3cccc1c23 4.2 Celsius [at 10 µM, protein 2 µM, buffer 10 mM Na Citrate, pH 6.5, NaCl 150 mM]
CC(=O)n1c(O)c(C2=NC(=S)NC2=O)c2ccccc21 3.17 Celsius
NCCNc1ncc(C(N)=O)c(Nc2cccc(C(F)(F)F)c2)n1 5.5 Celsius [at 10 µM, protein 2 µM, buffer 10 mM Na Citrate, pH 6.5, NaCl 150 mM]
COc1ccc2oc3c(=O)[nH]cnc3c2c1 3.45 Celsius
N#Cc1ccc(-c2cnc3ccc(NC4CCOCC4)nn23)cc1 5.36 Celsius
Clc1cccc(Nc2ccn3ncc(-c4cccnc4)c3n2)c1 3.08 Celsius [at 10 µM, protein 2 µM, buffer 25 mM HEPES, pH 7.5, NaCl 250 mM]
CNC(=O)c1cc(Oc2ccc(NC(=O)Nc3ccc(C)c(C(F)(F)F)c3)cc2)ccn1 3.1 Celsius [at 10 µM, protein 2 µM, buffer 10 mM Na Citrate, pH 6.5, NaCl 150 mM]
Nc1ccc(-c2cnn3ccc(Nc4cccc(Cl)c4)nc23)cc1 6.84 Celsius
Fc1cccc(-c2cnc3ccc(NC4CCOCC4)nn23)c1 6.94 Celsius
CCN(CC)CCNC(=O)c1c(C)[nH]c(/C=C2\C(=O)Nc3ccc(Cl)cc32)c1C 3.2 Celsius [at 10 µM, protein 2 µM, buffer 10 mM Na Citrate, pH 6.5, NaCl 150 mM]
OCC1=C(O)C(O)[C@@H](N2CNc3cc(Cl)c(Cl)cc32)O1 (stereo partly specified) 3.7 Celsius [at 10 µM, protein 2 µM, buffer 10 mM Na Citrate, pH 6.5, NaCl 150 mM]
c1csc(-c2cnc3ccc(NCC4CC4)nn23)c1 4.75 Celsius [at 5 µM, protein 1 µM, buffer 10 mM HEPES]
CCC(CO)Nc1ccc2ncc(-c3ccc(C(=O)O)cc3)n2n1 (stereo unspecified) 5.19 Celsius
Cc1cc(O)c2c(c1)C(=O)c1cc(O)cc(O)c1C2=O 6.3 Celsius [at 10 µM, protein 2 µM, buffer 10 mM Na Citrate, pH 6.5, NaCl 150 mM]

Source: PubChem BioAssay AID393 (SGCOxCompounds, 2006)
